SMILES strings stand for the structures. Several values for one entry are separate records, joined by “and”; a condition that tells them apart may be missing. Equal entries are not always repeated. Records with an inconclusive call do not appear. A call without a number means that no potency is given here. The source holds several records for some structures; these can differ, active in one and inactive in another. Activity calls are given as the source filed them. Unless noted, calls follow the shape of the dose curve; as a rule, active = well fitted cell-killing curve with a large enough effect in the repeat runs; inconclusive = weak or mixed curves, or effect the other way; inactive = no such curve, though single readings can be large or run the other way.
Also: nearly all actives have a fitted effect of over 50% in size.

A short description of the first test: qHTS assay to identify small molecule agonists of the endoplasmic reticulum stress response signaling pathway - cell viability counter screen (AID 1159517; calls by dose curve; also: potency is read from the fitted curve at half-maximal effect). The following applies: ESRE-bla HeLa viability, CellTiter-Glo luminescence, 5 h; series mostly up to 61 µM. The method, boiled down: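 Counter-screen wells were identical to the reporter wells. Cells were plated at 1,500 per well and dosed for 5 hr, then read for luminescence 30 min after CellTiter-Glo addition.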
Turning to `CCCCCC=O`, the Potency result is “inactive”. With `OC[C@@H](O)[C@@H](O[C@@H]1O[C@H](CO)[C@H](O)[C@H](O)[C@H]1O)[C@H](O)[C@@H](O)CO`, the Potency entry was “inactive”. As to `Nc1ccc2c(O)cc(S(=O)(=O)O)cc2c1`, the Potency entry is “inactive”. In the case of `C=CCOC(=O)C(=C)C`, the Potency entry is “inactive”. `Cc1ccc(N)c([N+](=O)[O-])c1`: the Potency result was “inactive”. On the same count and under the same terms, with `FC(F)(F)C(Cl)Br` (stereo not drawn) the entry was “inactive”; with `CC1(C)NC(=O)N(c2ccc([N+](=O)[O-])c(C(F)(F)F)c2)C1=O`, “inactive”; with `CCCCCCCC/C=C\CCCCCCCC(=O)O`, “inactive”. Same read-out and setting: in the case of `CC(=O)[C@@]1(O)CC[C@H]2[C@@H]3C[C@H](C)C4=CC(=O)C=C[C@]4(C)[C@@]3(F)[C@@H](O)C[C@@]21C` it was “inactive”; in that of `CC(C)[C@@H]1CC[C@@H](C)CC1=O`, “inactive”; in that of `O=C(O)COCCN1CCN(C(c2ccccc2)c2ccc(Cl)cc2)CC1` (stereo not drawn), “inactive”. As for `Cc1ccc(S(=O)(=O)NCl)cc1`, the Potency result is “inactive”. For `C1CN(SSN2CCOCC2)CCO1`, the Potency entry was “inactive”. Same read-out and setting: in the case of `c1ccc2cc3ccccc3cc2c1` it was “inactive”. As for `O=S1(=O)CCCO1`, the Potency entry is “inactive”. Regarding `Nc1ccc(O)c(N)c1`, the Potency result is “inactive and 54.9 µM (active)”. With `C=CN1CCCC1=O`, the Potency entry is “inactive”. As to `Cc1ccc(C(C)(C)C)cc1`, the Potency result was “inactive”. On the same count and under the same terms, with `CC(C)(C)c1cccc(C(C)(C)C)c1O` the entry was “inactive”. Still for that read-out and setting: in the case of `OCCNCCO` it was “inactive”; in that of `C=C[Si](OCCOC)(OCCOC)OCCOC`, “inactive”. On the same count and under the same terms, with `C[C@]12CC[C@@H]3c4ccc(O)cc4CC[C@H]3[C@@H]1CC[C@H]2O` the entry was “inactive”. For `C[C@]12CC[C@@H]3c4ccc(O)cc4CC[C@H]3[C@@H]1CC[C@@H]2O`, the Potency result is “inactive”. The same measure, in the same setting: in the case of `Cc1ccc(C)c(O)c1` it was “inactive”; in that of `NCCN`, “inactive”.

The nature of the next test: qHTS assay to identify small molecule antagonists of the retinoid-related orphan receptor gamma (ROR-gamma) signaling pathway - cell viability counter screen (AID 1159520). The conditions noted are these: Tet-on RORgamma CHO cells viability, ATP luminescence, 16 h; series mostly up to 92.4 µM. In outline:
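Tet-on ROR gamma CHO cells were given compounds for 2 hr, then doxycycline hyclate at 1 uM final, and incubated 16 hr at 37 C. Viability was measured as ATP content by CellTiter-Glo luminescence.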
On to `COc1ccc(C(=O)c2ccccc2O)c(O)c1`, for which the Potency result was “inactive”. Still for that read-out and setting: in the case of `CCCCCC=O` it was “inactive”; in that of `C=C[C@@]1(C)CC(=O)[C@]2(O)[C@@]3(C)[C@@H](O)CCC(C)(C)[C@@H]3[C@H](O)[C@H](OC(C)=O)[C@@]2(C)O1`, “inactive”; in that of `CC(=O)O[C@]1(C(C)=O)CC[C@H]2[C@@H]3C=C(Cl)C4=CC(=O)CC[C@]4(C)[C@H]3CC[C@@]21C`, “inactive”. Same read-out and setting: in the case of `OC[C@@H](O)[C@@H](O[C@@H]1O[C@H](CO)[C@H](O)[C@H](O)[C@H]1O)[C@H](O)[C@@H](O)CO` it was “inactive”; in that of `Nc1cc([N+](=O)[O-])ccc1C(=O)O`, “inactive”; in that of `Nc1ccc2c(O)cc(S(=O)(=O)O)cc2c1`, “inactive”.

`C=CCOC(=O)C(=C)C`: the Potency entry was “inactive”. As for `Cc1ccc(N)c([N+](=O)[O-])c1`, the Potency entry was “inactive”.

Regarding `O=C(O)c1ccc(O)cc1`, the Potency result was “inactive”.

`O=C1OC2(c3ccccc31)c1cc(I)c(O)c(I)c1Oc1c2cc(I)c(O)c1I`: the Potency entry is “inactive”. Consider `IC(I)I`, for which the Potency entry was “inactive”. Same read-out and setting: with `CCCCCCC(C)O` (stereo not drawn) the entry was “inactive”; with `CCCCCCCCCCC(CO)CCCCCCCC` (stereo not drawn), “inactive”.

On to `C=CC(=O)OCCCC`, for which the Potency result is “inactive”.

Turning to `CCCCCC1C(=O)CCC1CC(=O)OC` (stereo not drawn), the Potency entry was “inactive”. As for `FC(F)(F)C(Cl)Br` (stereo not drawn), the Potency entry was “inactive”.

On to `CC1(C)NC(=O)N(c2ccc([N+](=O)[O-])c(C(F)(F)F)c2)C1=O`, for which the Potency entry was “inactive”. With `CCCCCCCC/C=C\CCCCCCCC(=O)O`, the Potency result was “inactive”. On the same count and under the same terms, with `CC(=O)[C@@]1(O)CC[C@H]2[C@@H]3C[C@H](C)C4=CC(=O)C=C[C@]4(C)[C@@]3(F)[C@@H](O)C[C@@]21C` the entry was “inactive”; with `Cc1cccc(Nc2ccccc2C(=O)O)c1C`, “inactive”. Take `CC(C)[C@@H]1CC[C@@H](C)CC1=O`: the Potency result was “inactive”. Still for that read-out and setting: with `O=C(O)COCCN1CCN(C(c2ccccc2)c2ccc(Cl)cc2)CC1` (stereo not drawn) the entry was “inactive”. For `Cc1ccc(S(=O)(=O)NCl)cc1`, the Potency result is “inactive”.

Regarding `c1ccc2cc3ccccc3cc2c1`, the Potency entry was “inactive”. Take `O=S1(=O)CCCO1`: the Potency entry is “inactive”. On the same count and under the same terms, with `Nc1ccc(O)c(N)c1` the entry was “inactive”; with `CN(Cc1cnc2nc(N)nc(N)c2n1)c1ccc(C(=O)N[C@@H](CCC(=O)O)C(=O)O)cc1`, “inactive”.

For the compound `C=CN1CCCC1=O`, the Potency result was “inactive”. For the compound `Cc1ccc(C(C)(C)C)cc1`, the Potency result is “inactive”. Same read-out and setting: with `CC(C)(C)c1cccc(C(C)(C)C)c1O` the entry was “inactive”; with `OCCNCCO`, “inactive”; with `Cc1ccc(C(C)(C)C)c(O)c1`, “inactive”. Still for that read-out and setting: in the case of `C=C[Si](OCCOC)(OCCOC)OCCOC` it was “inactive”; in that of `C[C@]12CC[C@@H]3c4ccc(O)cc4CC[C@H]3[C@@H]1CC[C@H]2O`, “inactive”.

With `C[C@]12CC[C@@H]3c4ccc(O)cc4CC[C@H]3[C@@H]1CC[C@@H]2O`, the Potency result was “inactive”. On the same count and under the same terms, in the case of `Cc1ccc(C)c(O)c1` it was “inactive”.

For `NCCN`, the Potency entry was “inactive”.

Source of the values: PubChem BioAssay (Tox21).
